Composite z-score and z-score data for eight compounds are collected here from PubChem BioAssay.

Molecules are shown by their SMILES. Calls of active or inactive are those of the source. Unless noted, no rule for the calls is given here.

Test [1] concerns Wnt5a (protein binding on small-molecule microarray). Briefly: small molecules binding Wnt5a protein – biophysical, small-molecule microarray, 635/667 nm fluorescence, primary screen (AID 1142).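 Also: fluorescence read at 667 nm with signal to noise per printed feature.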 The settings on record: 635 nm fluorescence, higher = more signal.
Test [2] is described as follows: ATP-based viability of Huh7 replicon cells – cell-based, CellTiter-Glo luminescence, basal, 48 h, cytotoxicity control for HCV replication inhibitor project, primary screen (AID 1143).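 Also: Huh7 hepatoma cells carrying a hepatitis C replication reporter with no stimulus; test concentration not given here.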 The settings on record: higher = more signal, called active from +8 up or from −8 down. On the technique in general: Replicon systems follow genome replication, usually without infectious particles.

Test [3] is described as follows: Pseudomonas biofilm growth suppression – PAO1 strain, BacTiter-Glo luminescence, LB-PBS, primary screen (AID 1144). The settings on record: P. aeruginosa PAO1 biofilm, 12 h, higher = more signal.
A short description of test [4]: basal CRE-LacZ reporter activity in PC12 – cell-based, unstimulated, primary screen (AID 1145). The settings on record: no forskolin, luminescence, 4.5 h, higher = more signal, called active from +8 up or from −8 down.
The nature of test [5]: forskolin-driven CRE-LacZ activity in PC12 – cell-based, CRE-LacZ reporter, forskolin-stimulated, primary screen (AID 1146).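 Also: PC12 cells with 6xCRE LacZ reporter stimulated by forskolin 10 µM; beta-galactosidase reporter signal reflecting CREB driven transcription.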 The settings on record: luminescence, 4.5 h, higher = more signal, called active from +8 up or from −8 down.
For test [6], the target named is Streptavidin (Streptomyces avidinii) (UniProt P22629). Briefly: compounds binding control protein streptavidin – biophysical, small-molecule microarray, 635/667 nm fluorescence, artefact control for SMM compound annotation, primary screen (AID 1147).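 Also: signal reflects streptavidin binding to arrayed compounds as a control protein.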 The settings on record: higher = more signal.
A short description of test [7]: probe aInhba binding on compound microarray – biochemical, small-molecule microarray, 635/667 nm fluorescence, primary screen (AID 1148).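 Also: score merges 667nm spot fluorescence with signal-to-noise for antibody binding to printed compounds.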 The settings on record: higher = more signal.
The target in test [8] is Torsin-1A (Homo sapiens) (UniProt O14656). Briefly: TOR1A wild-type binding on microarray – cell lysate, small-molecule microarray, lysate, 635/667 nm, primary screen (AID 1149). The settings on record: COS7 hTOR1A-WT lysate, 635 nm fluorescence, higher = more signal.
For test [9] the target is unchanged. Briefly: torsin A mutant lysate binding on microarrays – cell lysate, small-molecule microarray, COS7 lysate, 635/667 nm fluorescence, primary screen (AID 1150).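 Also: score pools 667 nm emission and signal to noise measuring lysate protein binding.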 The settings on record: COS7 hTOR1A mutant lysate, 635 nm fluorescence, higher = more signal.
Test [10] relates to Sonic hedgehog protein (Shh). Description: Sonic hedgehog microarray binding compounds – biochemical, small-molecule microarray, 635/667 nm fluorescence, primary screen (AID 1151).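 Also: Shh protein binding to compounds spotted on small-molecule microarray slides; score combines spot fluorescence intensity with signal-to-noise across triplicate slides.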 The settings on record: 635 nm fluorescence, higher = more signal.
The nature of test [11]: optical density shifts of acrAB sulA E. coli – strain DRC41, OD650, 48 h, E. coli filamentation inducer project, primary screen (AID 1152).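 Also: E. coli MC1000 strain DRC41 lacking acrAB efflux pump and sulA.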 The settings on record: higher = more signal, called active from +8 up or from −8 down.
A short description of test [12]: probe aLefty1 binding on compound microarray – biochemical, small-molecule microarray, 635/667 nm fluorescence, primary screen (AID 1153).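 Also: score merges spot fluorescence with signal-to-noise ratio from the scanned slide images.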 The settings on record: higher = more signal.
The nature of test [13]: plasmodial surface anion channel blockers, osmotic lysis – cell-based, P. falciparum Indochina, OD700, 1 h, primary screen (AID 1154). The settings on record: P. falciparum Indochina infected RBC osmotic lysis, higher = more signal, called active from +8 up or from −8 down.
Test [14] in a line: plasmodial surface anion channel blockers, osmotic lysis – cell-based, P. falciparum Indochina, OD700, 2 h, primary screen (AID 1155).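 Also: lysis reports solute entry through the parasite surface anion channel PSAC.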 The settings on record: P. falciparum Indochina infected erythrocytes, higher = more signal, called active from +8 up or from −8 down.
A short description of test [15]: changes in parasitized red cell lysis, either direction – P. falciparum Indochina, OD700, 3 h, PSAC antagonist project, primary screen (AID 1156). The settings on record: P. falciparum-infected erythrocytes, osmotic lysis, higher = more signal, called active from +8 up or from −8 down.
Test [16] can be described thus: plasmodial surface anion channel blockers, osmotic lysis – cell-based, P. falciparum Indochina, OD700, 18 h, primary screen (AID 1157). The settings on record: P. falciparum Indochina infected erythrocytes, osmotic lysis OD700, 18 h; higher = more signal, called active from +8 up or from −8 down.
Test [17] can be described thus: S6 kinase pathway phospho-S6 level changes – cell-based, A549, cytoblot, luminescence, serum-stimulated, primary screen (AID 1158).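 Also: serum-stimulated A549 lung adenocarcinoma cells; signal is phosphorylated S6 detected by cytoblot immunostaining with HRP secondary.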 The settings on record: 5 h, higher = more signal.
In test [18] the target is NADPH oxidase 2 (Homo sapiens) (UniProt P04839). Description: compounds shifting NOX2 Amplex Red fluorescence – cell-based, HEK293-NOX2, PMA-stimulated, NOX inhibitor project, primary screen (AID 1159). Also: test concentration not given here. The settings on record: 45 min, higher = more signal, called active from +8 up or from −8 down.
Test [19] deals with NADPH oxidase 4 (Homo sapiens) (UniProt Q9NPH5). Briefly: compounds shifting NOX4 Amplex Red fluorescence – cell-based, HEK293-NOX4, tetracycline-induced, NOX inhibitor project, primary screen (AID 1160). The settings on record: HEK293-NOX4, Amplex Red H2O2 fluorescence, 45 min; higher = more signal, called active from +8 up or from −8 down.
The target of test [20] is NADPH oxidase 5 (Homo sapiens) (UniProt Q96PH1). Briefly: compounds shifting NOX5 Amplex Red fluorescence – cell-based, HEK293-NOX5, NOX inhibitor project, primary screen (AID 1161). The settings on record: HEK293-NOX5, ionomycin, 45 min, higher = more signal.
Sequence of NADPH oxidase 5 (Homo sapiens) (Q96PH1 whole entry, looked up): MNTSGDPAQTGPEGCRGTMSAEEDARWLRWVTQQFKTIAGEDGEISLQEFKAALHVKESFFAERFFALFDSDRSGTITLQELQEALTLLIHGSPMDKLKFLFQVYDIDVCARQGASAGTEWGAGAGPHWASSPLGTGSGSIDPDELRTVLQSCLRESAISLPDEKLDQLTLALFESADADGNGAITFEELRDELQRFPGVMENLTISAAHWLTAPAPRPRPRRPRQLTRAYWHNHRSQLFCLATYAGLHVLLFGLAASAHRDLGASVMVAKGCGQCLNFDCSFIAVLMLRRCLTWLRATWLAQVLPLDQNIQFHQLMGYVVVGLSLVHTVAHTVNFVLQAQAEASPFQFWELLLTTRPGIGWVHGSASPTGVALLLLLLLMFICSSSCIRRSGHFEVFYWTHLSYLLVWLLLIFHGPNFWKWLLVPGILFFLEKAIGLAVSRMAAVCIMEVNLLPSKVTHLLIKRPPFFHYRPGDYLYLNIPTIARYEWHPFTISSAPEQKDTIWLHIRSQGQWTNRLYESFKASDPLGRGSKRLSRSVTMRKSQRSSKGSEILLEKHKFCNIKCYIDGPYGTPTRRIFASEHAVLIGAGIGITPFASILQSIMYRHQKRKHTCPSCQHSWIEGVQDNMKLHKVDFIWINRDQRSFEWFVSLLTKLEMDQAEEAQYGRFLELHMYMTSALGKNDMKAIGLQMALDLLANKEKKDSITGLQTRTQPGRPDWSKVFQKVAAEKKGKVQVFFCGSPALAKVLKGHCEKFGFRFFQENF

Sequence of NADPH oxidase 4 (Homo sapiens) (Q9NPH5 whole entry, looked up): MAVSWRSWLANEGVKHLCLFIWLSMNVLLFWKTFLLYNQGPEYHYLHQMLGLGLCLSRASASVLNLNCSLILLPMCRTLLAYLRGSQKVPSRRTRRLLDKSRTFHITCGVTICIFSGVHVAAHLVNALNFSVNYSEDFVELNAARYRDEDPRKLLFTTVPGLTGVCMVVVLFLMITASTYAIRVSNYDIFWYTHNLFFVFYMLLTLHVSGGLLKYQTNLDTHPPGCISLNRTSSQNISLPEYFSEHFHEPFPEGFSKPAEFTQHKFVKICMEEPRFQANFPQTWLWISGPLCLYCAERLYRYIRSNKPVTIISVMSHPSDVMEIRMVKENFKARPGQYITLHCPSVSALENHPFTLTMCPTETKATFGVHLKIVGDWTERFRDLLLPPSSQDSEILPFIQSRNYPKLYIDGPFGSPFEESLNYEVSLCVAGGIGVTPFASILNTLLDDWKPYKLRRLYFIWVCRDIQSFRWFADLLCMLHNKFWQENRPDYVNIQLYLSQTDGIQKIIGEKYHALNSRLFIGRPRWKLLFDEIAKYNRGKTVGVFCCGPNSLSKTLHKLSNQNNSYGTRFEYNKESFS
Sequence of NADPH oxidase 2 (Homo sapiens) (P04839 whole entry, looked up): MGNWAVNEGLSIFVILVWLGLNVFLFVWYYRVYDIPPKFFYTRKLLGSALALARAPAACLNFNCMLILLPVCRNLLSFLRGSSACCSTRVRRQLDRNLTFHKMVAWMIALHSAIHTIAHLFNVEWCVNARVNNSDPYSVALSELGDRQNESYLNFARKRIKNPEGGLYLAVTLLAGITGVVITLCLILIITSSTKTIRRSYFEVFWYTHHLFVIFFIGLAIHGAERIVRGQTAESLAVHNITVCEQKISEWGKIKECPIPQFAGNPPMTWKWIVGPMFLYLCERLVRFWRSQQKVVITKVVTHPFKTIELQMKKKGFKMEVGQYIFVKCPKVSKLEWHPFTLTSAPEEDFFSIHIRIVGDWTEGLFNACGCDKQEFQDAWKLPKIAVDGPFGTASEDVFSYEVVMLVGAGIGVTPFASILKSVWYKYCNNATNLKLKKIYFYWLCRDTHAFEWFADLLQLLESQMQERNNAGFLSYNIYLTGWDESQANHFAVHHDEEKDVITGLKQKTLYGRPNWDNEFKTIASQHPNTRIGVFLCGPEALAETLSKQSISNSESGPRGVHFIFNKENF
Sequence of Torsin-1A (Homo sapiens) (O14656 whole entry, looked up): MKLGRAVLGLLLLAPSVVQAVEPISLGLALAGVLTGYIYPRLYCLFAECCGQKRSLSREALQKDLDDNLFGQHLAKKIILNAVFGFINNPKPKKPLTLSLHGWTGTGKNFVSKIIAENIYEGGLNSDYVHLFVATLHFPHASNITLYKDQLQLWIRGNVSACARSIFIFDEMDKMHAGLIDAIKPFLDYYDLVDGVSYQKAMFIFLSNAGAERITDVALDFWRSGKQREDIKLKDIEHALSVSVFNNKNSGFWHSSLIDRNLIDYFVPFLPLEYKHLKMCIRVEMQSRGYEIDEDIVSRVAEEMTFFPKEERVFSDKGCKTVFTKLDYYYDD
Sequence of Streptavidin (Streptomyces avidinii) (P22629 whole entry, looked up): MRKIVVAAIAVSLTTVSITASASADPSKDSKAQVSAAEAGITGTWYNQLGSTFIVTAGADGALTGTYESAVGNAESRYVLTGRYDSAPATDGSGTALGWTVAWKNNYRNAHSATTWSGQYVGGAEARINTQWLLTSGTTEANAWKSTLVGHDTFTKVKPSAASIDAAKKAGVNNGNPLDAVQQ

Turning to `O=C(NN=C1C[C@@H](O)[C@@H](O)[C@@H]2[C@@H]3C(=O)N(c4ccc(F)cc4F)C(=O)[C@@H]3CC[C@@H]12)OCc1ccccc1`, the composite z-score in test [1] is -0.132; in test [6], 0.98; in test [7], -0.128; in the test with Torsin-1A (Homo sapiens) [8], 0.871; in the test with Torsin-1A (Homo sapiens) [9], 0.464; in [10], -0.33. This compound also returned a composite z-score in test [12] of 0.0536. Moreover, the z-score in test [2] is 0.375 (inactive); in [3] it was 1.21 (inactive); in test [4], 0.16 (inactive); in [5], 0.829 (inactive); in [11], 0.113 (inactive); in test [13], 3.79 (inactive). In addition, the z-score in test [14] is 0.326 (inactive); in test [15], -0.479 (inactive); in test [16] it was 0.0094 (inactive); in test [17], -0.849; in test [18], 1.56 (inactive); in [19], 0.882 (inactive). Also, the z-score in test [20] was 0.0449.
In the case of `CN1C(=O)C2C=CC(C(O)c3ccc(Br)cc3)N(N(c3ccccc3)c3ccccc3)C2C1=O` (stereo not given), the composite z-score was -0.0158 in test [1]; 1.04 in test [6]; -0.0375 in test [7]; 0.293 with Torsin-1A (Homo sapiens) [8]; -0.135 with Torsin-1A (Homo sapiens) [9]; -0.583 in test [10]. This compound also came in with a composite z-score in test [12] of 0.446. In addition, the z-score in test [2] was -0.776 (inactive); in [3], -1.19 (inactive); in [4] it was 1 (inactive); in [5], -0.342 (inactive); in test [11] it was -1.19 (inactive); in test [13] it was 15.4 (active). Further, the z-score was 3.08 (inactive) in test [14]; 0.948 (inactive) in test [15]; 1.76 (inactive) in [16]; -0.0423 in [17]; 1.2 (inactive) in test [18]; 0.184 (inactive) in test [19]. Moreover, the z-score in [20] came to 0.24.
Take `CCOc1ccc(N2C(=O)/C(=C/C=C/c3ccccc3OC)S(=O)(=O)C2c2cccc([N+](=O)[O-])c2)cc1` (stereo not given): the composite z-score in test [1] is -0.0676; in [6], 0.27; in [7], -0.0596; with Torsin-1A (Homo sapiens) [8], 1.94; with Torsin-1A (Homo sapiens) [9], 0.184; in test [10], 0.37. For the same compound, in test [12], the composite z-score is -0.0193. In addition, the z-score in [2] is -4.29 (inactive); in [3] it was -1.57 (inactive); in [4], 0.0026 (inactive); in test [5], -1.2 (inactive); in [11] it was 3.21 (inactive); in test [13], 1.03 (inactive). Besides, the z-score in test [14] was 0.282 (inactive); in [15] it was -1.1 (inactive); in [16] it was -1.04 (inactive); in test [17], 2.38; in [18], 0.5 (inactive); in test [19], 0.389 (inactive). Further, in [20], the z-score was determined as 1.49.
Take `CC[C@@H](c1ccccc1)n1c(=O)n2n(c1=O)[C@H]1[C@H](O)[C@@H]3O[C@@H]3C(=NOCC(C)C)[C@H]1CC2`: the composite z-score in [1] was -0.11; in test [6], -0.36; in [7], -0.0405; with Torsin-1A (Homo sapiens) [8], -0.132; in the test with Torsin-1A (Homo sapiens) [9], -0.115; in test [10] it was 0.636. The same compound yielded a composite z-score in [12] of -0.0508. Moreover, the z-score in test [2] was 0.529 (inactive); in [3] it was 0.51 (inactive); in test [4], 0.786 (inactive); in test [5], 0.671 (inactive); in [11], -1.11 (inactive); in test [13], -0.0462 (inactive). Also, the z-score was -0.155 (inactive) in test [14]; 0.282 (inactive) in [15]; -0.0656 (inactive) in test [16]; 0.123 in test [17]; 1.72 (inactive) in [18]; 0.386 (inactive) in [19]. The z-score in test [20] turned out to be 0.371.
For `Cc1ccc(S[C@]2(C(=O)O)CC(=O)N(Cc3ccccc3)[C@@H]2c2ccc(CO)cc2I)cc1`, the composite z-score was -0.405 in [1]; 0.556 in test [6]; -0.0963 in test [7]; -0.995 with Torsin-1A (Homo sapiens) [8]; -0.604 with Torsin-1A (Homo sapiens) [9]; -0.41 in test [10]. The compound further yielded a composite z-score in [12] of 0.157. For the same compound, the z-score in test [2] is -1.32 (inactive); in test [3] it was 0.116 (inactive); in test [4], 1.97 (inactive); in test [5], 1.63 (inactive); in test [11] it was -0.308 (inactive); in test [13] it was 13.9 (active). In addition, the z-score was 2.07 (inactive) in test [14]; 1.47 (inactive) in [15]; 0.842 (inactive) in test [16]; -0.31 in test [17]; 1.71 (inactive) in test [18]; -2.26 (inactive) in test [19]. Besides, in [20], the z-score is 0.38.
For the compound `C[N+](C)(C)CCCCCCNC(=O)[C@@H]1C[C@@H]2C(=O)N3CCC[C@H]3C(=O)N2[C@@H]1c1cccc(OCCO)c1`, the composite z-score in test [1] is -0.0544; in test [6] it was -1.05; in test [7] it was -0.0754; in the test with Torsin-1A (Homo sapiens) [8] it was -0.383; with Torsin-1A (Homo sapiens) [9], 0.624; in test [10] it was 2.25. Besides, the composite z-score in test [12] is 0.388. The z-score was -0.345 (inactive) in test [2]; -1.34 (inactive) in test [3]; -1.34 (inactive) in test [4]; 0.27 (inactive) in test [5]; 0.733 (inactive) in test [11]; 5.3 (inactive) in [13]. The z-score is 0.679 (inactive) in [14]; 1.45 (inactive) in test [15]; 0.277 (inactive) in test [16]; 0.0239 in test [17]; 0.15 (inactive) in test [18]; 0.982 (inactive) in test [19]. Further, in test [20], the z-score stood at 1.49.
On to `COc1ccc(O[C@@H]2[C@H](O)CO[C@H]2C=CC#Cc2ccccc2)cc1`, for which the composite z-score was -0.02 in test [1]; -0.31 in [6]; -0.0762 in test [7]; 0.23 with Torsin-1A (Homo sapiens) [8]; 0.286 with Torsin-1A (Homo sapiens) [9]; 0.332 in [10]. In addition, the composite z-score in test [12] was -0.147. For the same compound, the z-score in [2] was 0.163 (inactive); in [3] it was 0.995 (inactive); in test [4], 0.201 (inactive); in test [5], 0.415 (inactive); in test [11], -0.939 (inactive); in test [13], 2.74 (inactive). The z-score is 0.488 (inactive) in test [14]; 0.356 (inactive) in test [15]; 0.0508 (inactive) in test [16]; -0.367 in [17]; 0.0749 (inactive) in [18]; 1.23 (inactive) in test [19]. Further, in test [20], the z-score turned out to be 1.46.
For the compound `C#CCCCON=C1C[C@@H](O)[C@@H](O)[C@@H]2[C@@H]3C(=O)N(Cc4ccccc4)C(=O)[C@@H]3CC[C@H]12`, the composite z-score was 0.203 in test [1]; 0.0194 in test [6]; -0.209 in [7]; 0.289 with Torsin-1A (Homo sapiens) [8]; -0.0292 with Torsin-1A (Homo sapiens) [9]; 0.985 in test [10]. Further, in test [12], the composite z-score was -0.111. The z-score in test [2] is -3.22 (inactive); in [3], -1.13 (inactive); in [4], 0.793 (inactive); in test [5], -0.645 (inactive); in test [11] it was 0.362 (inactive); in test [13], 1.38 (inactive). The z-score in [14] is -0.506 (inactive); in [15], 0.659 (inactive); in [16], -1.29 (inactive); in test [17] it was 0.69; in test [18], 0.162 (inactive); in test [19], 0.196 (inactive). For the same compound, the z-score in test [20] was -0.36.
